Results filed as inconclusive are left out. Calls of active or inactive are those of the source. Calls follow the shape of the dose curve; as a rule, active = well fitted inhibition curve with a large enough effect; inconclusive = small, poorly fitted or top-dose-only effect, or another doubt; inactive = flat fitted curve, though single readings scatter.
target: D(2) dopamine receptor (Homo sapiens) (UniProt P14416); assay: HTS Assay for Allosteric Antagonists of the Human D2 Dopamine Receptor: SAR in D2 Beta Arrestin Assay; details: DiscoveRx PathHunter D2 beta-arrestin recruitment, luminescence
From the text: There is great interest in identifying small molecule ligands for G-protein coupled receptors (GPCRs) as nearly 50% of all FDA-approved drugs target these important receptor proteins. […] Amongst the dopamine receptors (DARs), the D2 is arguably one of the most validated drug targets in neurology and psychiatry. For instance, all receptor-based antiparkinsonian drugs primarily work via stimulating the D2 DAR, whereas all FDA-approved antipsychotic agents are antagonists of this receptor. The D2 DAR is also therapeutically targeted in other disorders such as restless legs syndrome, tardive dyskinesia, Tourette's syndrome, and hyperprolactinemia. […] This is an orthogonal assay to test the lead compounds against the D2 receptor, using a beta arrestin assay. NIH Molecular Libraries Probe Production Network [MLPCN] NIH Chemical Genomics Center [NCGC] Grant: NS0676421 PI Name: David Sibley, National Institutes of Neurological Disorders and Stroke
DiscoveRx D2 cells were thawed from frozen stock and seeded at 2,100 cells/ 3 uL/well media (DiscoveRx Plating Reagent 2) with MultiDrop Combi dispenser (Thermo Scientific, Logan, UT) onto white tissue culture treated 1536-well Aurora plates (Brooks Automation, Chelmsford, MA) and allowed to attach overnight at 37 deg C, 5% CO2. Next, 23 nL/well of compound solutions in DMSO were added with a pintool transfer (Kalypsis, San Diego, CA). As the positive control, 1 uL/well dopamine (EC100, 57 uM final concentration) diluted in buffer (HBSS + 10 mM HEPES + SMB + 0.1% Tween-20) was dispensed to 1 column of each plate. The rest of the plate was dispensed with buffer only, 1 uL/well as well. The cells were stimulated by compounds or dopamine control for 90 minutes at 37 deg C, 5% CO2, after which 1.5 ul/well of DiscoveRx detection reagent was added with BioRAPTR FRD dispenser. The detection reagent was prepared by mixing of Galacton Star Substrate, Emerald II solution and PathHunter buffer (supplied by the assay kit) together at 1:5:19 proportion accordingly just prior to dispensing. The plates were incubated at ambient temperature for 1 hour and then the luminescent signal was read on ViewLux plate reader (PerkinElmer, Waltham, MA).

Chain of D(2) dopamine receptor (Homo sapiens) (P14416 whole entry, looked up): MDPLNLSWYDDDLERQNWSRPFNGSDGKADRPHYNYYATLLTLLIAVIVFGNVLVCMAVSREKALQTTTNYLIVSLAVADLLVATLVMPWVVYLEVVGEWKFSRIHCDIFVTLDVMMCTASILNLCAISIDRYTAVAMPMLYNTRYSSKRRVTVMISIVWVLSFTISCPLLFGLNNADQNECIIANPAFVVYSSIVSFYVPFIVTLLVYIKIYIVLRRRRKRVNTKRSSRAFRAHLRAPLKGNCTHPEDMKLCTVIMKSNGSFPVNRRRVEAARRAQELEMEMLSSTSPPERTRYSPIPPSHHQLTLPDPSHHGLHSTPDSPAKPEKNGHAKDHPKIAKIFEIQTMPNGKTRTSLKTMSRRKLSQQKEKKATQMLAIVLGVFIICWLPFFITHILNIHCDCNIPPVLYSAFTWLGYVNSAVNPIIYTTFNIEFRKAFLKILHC

Question: With `CCN1C(=O)c2ccccc2[S@](=O)c2ccc(C(=O)NCc3ccc(F)cc3)cc21` as the compound, how does the Potency read?
Answer: The Potency was 576 nM (active).

Question: For `CCN1C(=O)c2ccccc2[S@](=O)c2ccc(C(=O)N[C@H](C)c3ccc(Br)cc3)cc21`, which Potency is on record?
Answer: The Potency was 1290 nM (active).

Question: How did the Potency turn out when `CCN1C(=O)c2ccccc2S(=O)c2ccc(C(=O)NCc3ccc(OC)cc3)cc21` (configuration not stated) was run?
Answer: The Potency was 2890 nM (active).

Question: How did the Potency turn out when `CCN1C(=O)c2ccccc2[S@](=O)c2ccc(C(=O)N[C@H](C)c3ccc4ccccc4c3)cc21` was run?
Answer: The Potency was 2890 nM (active).

Question: For `CN1C(=O)c2ccccc2[S@](=O)c2ccc(C(=O)NCc3cccnc3)cc21`, which Potency is on record?
Answer: The Potency was 2890 nM (active).

Question: How did the Potency turn out when `CN1C(=O)c2ccccc2[S@](=O)c2ccc(C(=O)NCc3ccc(Cl)cc3)cc21` was run?
Answer: Its Potency is 2890 nM (active).

Question: With `CCN1C(=O)c2ccccc2[S@](=O)c2ccc(C(=O)NCc3ccc(OC)cc3)cc21` as the compound, how does the Potency read?
Answer: The Potency was 1150 nM (active).

Question: For `CN1C(=O)c2ccccc2[S@](=O)c2ccc(C(=O)NCc3ccc(Br)cc3)cc21`, which Potency is on record?
Answer: The Potency was 1020 nM (active).

Question: Which Potency does the source give for `CCN1C(=O)c2ccccc2[S@](=O)c2ccc(C(=O)NCc3ccc(C#N)cc3)cc21` here?
Answer: The Potency was 257 nM (active).

Question: How did the Potency turn out when `CN1C(=O)c2ccccc2[S@](=O)c2ccc(C(=O)NCCc3cccs3)cc21` was run?
Answer: The Potency was 725 nM (active).

Question: `CN1C(=O)c2ccccc2S(=O)c2ccc(C(=O)NCCc3cccs3)cc21` (configuration not stated) was tested. Which Potency did it give?
Answer: Its Potency is 913 nM (active).

Question: With `CN1C(=O)c2ccccc2[S@](=O)c2ccc(C(=O)NCCN3CCCC3)cc21` as the compound, how does the Potency read?
Answer: The Potency was 363 nM (active).

— PubChem BioAssay AID624495 (National Center for Advancing Translational Sciences (NCATS), 2012)
